# High-throughput results (PubChem BioAssay)
# LAP4-GFP MLPCN – alters LAP4-GFP fluorescence in TOR pathway yeast screen | actives 0.34% (n = 320,000) | GFP response vs DMSO, % at 10 µM | S. cerevisiae LAP4-GFP multiplex, flow cytometry GFP, 3 h; median GFP as percent of DMSO wells | AID 2023;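 active means GFP response vs DMSO above a set limit, about the screen mean plus 3 SD, cut at about 150% in these data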
# CIT2-GFP yeast – yeast TOR pathway CIT2-GFP modulation. GFP response vs DMSO, % at 10 µM. actives 0.065% (n = 320,000). AID 2029. S. cerevisiae CIT2-GFP strain, flow cytometry, 3 h; 100 means same as DMSO wells;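 active means GFP response relative to DMSO above a set limit, near the screen mean plus 3 SD, cut at about 150% in these data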;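 further: ratio of well median GFP fluorescence to mean of DMSO wells on the plate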
# MEP2-GFP yeast – modulators of TOR pathway MEP2-GFP in S. cerevisiae | AID 2016 | GFP response vs DMSO, % at 10 µM | actives 0.51% (n = 330,000) | S. cerevisiae MEP2-GFP strain, flow cytometry GFP, 3 h; 100% = DMSO control level;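 active means GFP response versus DMSO above a set limit, roughly screen mean plus 3 SD, cut at about 180% in these data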;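 further: median GFP fluorescence of the barcode-gated MEP2-GFP cells per well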
# RPL19A-GFP yeast – modulators of TOR pathway RPL19A-GFP in S. cerevisiae. S. cerevisiae RPL19A-GFP strain, flow cytometry, 3 h; active compounds read low. percent response vs DMSO, % at 10 µM. actives 0.3% (n = 330,000). AID 2025;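 active means percent response vs DMSO below 50%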;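 further: median channel GFP fluorescence of the barcoded RPL19A-GFP strain; lower means less RPL19A-GFP as with rapamycin TOR inhibition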
# VLA-4 inh – inhibition in a human VLA-4 binding assay; P13612; VLA-4 expressing cells, ligand binding flow cytometry; inhibition, % (about 7 µM as worked out from the volumes in the protocol); actives 0.2% (n = 330,000); in the data active means inhibition above about 50%
# Target sequence (P13612 whole entry, looked up): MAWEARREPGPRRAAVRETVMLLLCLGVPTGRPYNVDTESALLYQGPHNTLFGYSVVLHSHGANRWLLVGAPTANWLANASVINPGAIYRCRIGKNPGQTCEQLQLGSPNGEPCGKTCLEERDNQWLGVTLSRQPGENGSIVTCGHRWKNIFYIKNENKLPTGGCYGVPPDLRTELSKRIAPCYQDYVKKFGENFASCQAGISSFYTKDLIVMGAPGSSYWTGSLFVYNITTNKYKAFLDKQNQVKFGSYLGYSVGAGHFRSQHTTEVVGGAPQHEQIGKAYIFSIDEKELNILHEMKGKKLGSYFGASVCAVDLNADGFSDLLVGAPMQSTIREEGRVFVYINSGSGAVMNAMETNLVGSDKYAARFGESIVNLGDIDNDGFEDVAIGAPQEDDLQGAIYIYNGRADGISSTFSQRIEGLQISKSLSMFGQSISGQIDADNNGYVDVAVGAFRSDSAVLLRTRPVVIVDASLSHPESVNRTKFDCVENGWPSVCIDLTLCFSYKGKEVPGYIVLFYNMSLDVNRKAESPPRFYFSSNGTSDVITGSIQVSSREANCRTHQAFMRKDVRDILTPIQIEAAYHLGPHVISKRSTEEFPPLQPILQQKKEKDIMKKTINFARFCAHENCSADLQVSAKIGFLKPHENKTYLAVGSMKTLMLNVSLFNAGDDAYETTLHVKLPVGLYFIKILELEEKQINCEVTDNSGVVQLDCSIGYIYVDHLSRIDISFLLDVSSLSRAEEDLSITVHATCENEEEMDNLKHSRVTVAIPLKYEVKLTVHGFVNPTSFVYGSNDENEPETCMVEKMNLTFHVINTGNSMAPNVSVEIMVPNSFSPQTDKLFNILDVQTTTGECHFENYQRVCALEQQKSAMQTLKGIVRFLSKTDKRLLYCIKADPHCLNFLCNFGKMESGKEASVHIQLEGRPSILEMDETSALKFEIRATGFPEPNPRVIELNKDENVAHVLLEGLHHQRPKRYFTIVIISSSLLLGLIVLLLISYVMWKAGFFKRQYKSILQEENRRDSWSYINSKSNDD
# AGP1-GFP MLPCN – yeast TOR pathway AGP1-GFP modulation. actives 0.02% (n = 320,000). GFP response vs DMSO, % at 10 µM. S. cerevisiae AGP1-GFP multiplex flow cytometry, 3 h; GFP as percent of DMSO wells. AID 2066;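 active means GFP response relative to DMSO above a set limit, near screen average plus 3 SD, cut at about 150% in these data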;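 further: median GFP channel fluorescence of the gated AGP1 strain per well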
# LAP4 cherry2 – reconfirmed LAP4-GFP TOR pathway modulator in yeast; AID 2621; shares compounds with LAP4-GFP MLPCN; S. cerevisiae LAP4-GFP strain, flow cytometry GFP, 3 h; GFP response vs DMSO, % at 10 µM; actives 20% (n = 590);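 active means GFP signal as percent of the solvent control above about 150%, meaning raised reporter expression, limit read from the data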
# MEP2 cherry2 – reconfirmed MEP2-GFP TOR pathway modulator in yeast; GFP response vs DMSO, % at 10 µM; shares compounds with LAP4-GFP MLPCN; actives 10% (n = 590); S. cerevisiae MEP2-GFP strain, flow cytometry GFP, 3 h;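 active means GFP signal above 150% of the solvent control wells, that is a rise of more than half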;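 further: median channel GFP fluorescence of all gated yeast cells per well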
# RPL19A GFP CP2 – second confirmation of modulators of TOR reporter RPL19A-GFP in yeast; shares compounds with LAP4-GFP MLPCN; S. cerevisiae RPL19A-GFP strain, flow cytometry GFP, 3 h; active compounds read low; 100% means same as DMSO wells; GFP response vs DMSO, % at 10 µM; actives 3% (n = 590);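 active means under 65% GFP response relative to DMSO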;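 further: median GFP channel fluorescence per well over the all cells gate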
# CIT2-GFP pick2 – reconfirmed modulator of CIT2-GFP TOR reporter in yeast | shares compounds with LAP4-GFP MLPCN | S. cerevisiae CIT2-GFP strain, flow cytometry GFP, 3 h; DMSO control wells read 100% | GFP response vs DMSO, % at 10 µM | actives 8% (n = 590);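 active means GFP response vs DMSO above about 150%, limit read from the data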;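 further: median green fluorescence per well over all gated yeast cells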
# AGP1-GFP pick2 – yeast AGP1-GFP TOR reporter modulation, second cherry pick. percent response vs DMSO, % at 10 µM. 590 tested, under 10 active. S. cerevisiae AGP1-GFP strain, flow cytometry GFP, 3 h. AID 2643. shares compounds with LAP4-GFP MLPCN;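 active means over 150 percent of DMSO response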;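 further: median GFP channel fluorescence over all cells without mother daughter split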
# Yeast autofluor – counter-screen for compound autofluorescence in yeast s288c cells; 610 tested, under 10 active; fluorescence change (kMESF span) at 33 µM; shares compounds with LAP4-GFP MLPCN; S. cerevisiae s288c, 520 nm autofluorescence, flow cytometry, 3 h; active compounds read high; zero means same as solvent-only cells;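 active means fluorescence span over the dose series, or activity score, above about 33, limit read from the data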
# s288c autofl DR – counter-screen for autofluorescence of TOR hits in yeast s288c. S. cerevisiae s288c parental, compound autofluorescence, flow cytometry, 3 h. 110 tested, under 10 active. shares compounds with LAP4-GFP MLPCN. AID 488829. fluorescence change (span) at 33 µM;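 active means fluorescence change span, or the activity score built from it, above 25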
# TORC1 bypass – wildtype yeast growth loss with TORC1 bypass cells unaffected; shares compounds with LAP4-GFP MLPCN; S. cerevisiae BY4741 spot growth rating, 48-72 h; active compounds read low; growth rating (0-3) at 30 µM; 120 tested, under 10 active;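 active means growth rating at most 1 for wild type yeast while the TORC1 bypass strain still grows fully, rated 3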
# A number is an active result; – = inactive; · = not tested or not shown; + = active, no number. Hits are enriched below; roughly 1.1% of the tested compounds scored in any of these assays.
SMILES,LAP4-GFP MLPCN,CIT2-GFP yeast,MEP2-GFP yeast,RPL19A-GFP yeast,VLA-4 inh,AGP1-GFP MLPCN,LAP4 cherry2,MEP2 cherry2,RPL19A GFP CP2,CIT2-GFP pick2,AGP1-GFP pick2,Yeast autofluor,others
COc1ccc(NC2=C(Cl)C(=O)N(CCc3ccccc3)C2=O)cc1,–,–,–,–,–,–,·,·,·,·,·,–,
Oc1c(I)cc(Cl)c2cccnc12,286,–,–,–,–,–,226,216,–,176,–,–,s288c autofl DR=–;TORC1 bypass=–
CCCCCCCCCCCCCCCC[n+]1cccc2ccccc21,–,–,–,12,–,–,154,–,–,–,–,–,
CCOc1ccc(NC2=C(Cl)C(=O)N(Cc3ccccc3)C2=O)cc1,–,–,–,–,–,–,·,·,·,·,·,–,
CCn1c(=O)c(C(C)=O)c(O)c2ccccc21,174,–,–,–,–,–,·,·,·,·,·,–,
CCOc1ccc(S(=O)(=O)N2CCC(C(=O)NCCc3ccccc3)CC2)cc1,–,–,–,–,–,–,·,·,·,·,·,·,
COc1ccc(CCNS(=O)(=O)c2ccc(Cl)cc2)cc1OC,–,–,–,–,–,–,·,·,·,·,·,·,
C#CCOCCOCCOCCNc1nc(N2CCN(C(=O)CCCCCCCCCCNC(=O)[C@H](CCCCN)n3cc(C[C@@H](C)CC)nn3)CC2)nc(N2CCN(C(=O)CCCCCCCCCCNC(=O)[C@@H]([C@H](C)O)n3cc(C)nn3)CC2)n1,–,–,–,–,–,–,·,·,·,·,·,·,
CCNC(=S)N(CCCN(C)C)Cc1cc2cc3c(cc2[nH]c1=O)OCCO3,–,–,–,–,–,–,·,·,·,·,·,·,
COc1ccc(-c2cc(C)no2)cc1S(=O)(=O)N1CCCN(Cc2ccc(F)cc2)C1,–,–,–,–,–,–,–,–,–,–,–,·,
Cc1cc(NC(c2ccc(Cl)cc2)c2ccc3cccnc3c2O)no1 (centres undefined),151,–,–,–,–,–,·,·,·,·,·,–,
COc1ccccc1N1C(=O)Cc2ccccc2C1=O,–,–,–,–,–,–,·,·,·,·,·,·,
CCCc1cc(=O)[nH]c(SCC(=O)Nc2cc(S(=O)(=O)N3CCOCC3)ccc2Cl)n1,–,–,–,–,–,–,·,·,·,·,·,·,
COc1ccc(C2CC(c3ccccc3)=NN2c2ccc(S(N)(=O)=O)cc2)cc1OC (centres undefined),–,–,–,–,–,–,·,·,·,·,·,·,
O=S(=O)(/N=C(/Sc1ccccc1)c1ccccc1)c1ccccc1,190,–,–,–,–,–,·,·,·,·,·,–,
COCCNC(=O)Nc1ccc2c(c1)N(C)C(=O)c1ccccc1S2,–,–,–,–,–,–,·,·,·,·,·,·,
O=c1c2cc(Cl)ccc2nc(-c2ccc([N+](=O)[O-])cc2)n1O,–,–,–,–,–,–,158,153,46,–,–,–,
Cc1cccc(C(=O)NCC(=O)N2CCC2)c1,+,+,+,–,–,447.0,–,–,–,–,–,·,
O=[N+]([O-])c1ccc(O)c2cccnc12,–,–,–,–,–,–,·,·,·,·,·,·,
COc1ccc(-c2cc(C(F)(F)F)nc(S(C)(=O)=O)n2)cc1,155,–,–,–,–,–,·,·,·,·,·,–,
O=C(Nc1cccc(C(F)(F)F)c1)Oc1ccc(Cl)c2cccnc12,202,–,–,–,–,–,·,·,·,·,·,–,
CC(C)CCn1c(=O)c2sccc2n2c(CCCC(=O)N3CCN(c4ccccn4)CC3)nnc12,–,–,–,–,–,–,·,·,·,·,·,·,
CNc1nc(N)c([N+](=O)[O-])c(NCc2ccco2)n1,·,·,·,·,·,·,·,·,·,·,·,·,s288c autofl DR=–;TORC1 bypass=–
CC(C)(C)CN1CCN(Cc2c[nH]c3ccccc23)CC1CCO (centres undefined),–,–,–,–,–,–,·,·,·,·,·,·,
Cc1cc(C)c(C(=O)N2CCCC(Nc3ccc(C)c(C)c3)C2)o1 (centres undefined),–,–,–,–,–,–,·,·,·,·,·,·,
SMILES,LAP4-GFP MLPCN,CIT2-GFP yeast,MEP2-GFP yeast,RPL19A-GFP yeast,VLA-4 inh,AGP1-GFP MLPCN,LAP4 cherry2,MEP2 cherry2,RPL19A GFP CP2,CIT2-GFP pick2,AGP1-GFP pick2,Yeast autofluor,others
Cn1nnnc1SCC(=O)N1CCN(S(=O)(=O)c2ccc(Cl)cc2)CC1,–,–,–,–,–,–,·,·,·,·,·,·,
Cc1cccc(NC(c2ccc(C)s2)c2ccc3ccc(C)nc3c2O)n1 (centres undefined),176,–,–,–,–,–,·,·,·,·,·,–,
Cc1ccc2c(c1)/C(=C/c1ccccc1C)C(=O)N2,–,–,–,–,–,–,·,·,·,·,·,·,
CCOC(=O)/C(=C\c1cn(C)c2ccccc12)[N+](=O)[O-],207,–,–,–,–,–,·,·,·,·,·,–,
Cc1c(OCC(F)(F)F)ccnc1CS(=O)c1nc2ccccc2[nH]1 (centres undefined),158,–,–,–,–,–,–,–,–,–,–,·,
CCOC(=O)/C(C#N)=C\c1cn(C)c2ccccc12,–,–,–,–,–,–,·,·,·,·,·,·,
COc1ccc(-c2cc(C)no2)cc1S(=O)(=O)Nc1cccc(CN2CCCC2)c1,–,–,–,–,–,–,·,·,·,·,·,·,
O=[N+]([O-])c1cc(Cl)c2cccnc2c1O,202,–,–,–,–,–,·,·,·,·,·,–,s288c autofl DR=–;TORC1 bypass=–
CCN(CC)C(=O)Oc1ccc(Cl)c2cccnc12,–,–,–,–,–,–,·,·,·,·,·,·,
